Laboratory results reported in the supplement of paper PMC10981050.
Where “and” joins values, the source holds several entries; their conditions need not be identical. Equal values may be shown once. Where a name gives a salt, the structure may show the parent alone.

Experiments:
Assay in all cases: cell viability relative to vehicle control; higher = less cytotoxic
Conditions in all cases: 10 µM
K562 = test system: K562
Outline: (§1)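 Mutant clones made by CRISPR editing and their isogenic wild-type counterparts, from four leukaemia lines, were exposed to a single 10 µM dose of each library compound for 48 h. The supernatant was then removed and CellTiter-Glo luminescence was read. Viability was reported as percent of the on-plate vehicle control.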

MARIMO = test system: MARIMO
Outline: as §1

MOLM14 = test system: MOLM14
Outline: as §1

OCI-AML2 = test system: OCI-AML2
Outline: as §1

| SMILES | cell viability (K562; SRSF2 genotype: SRSF2 P95H/wt) | cell viability (K562; SRSF2 genotype: SRSF2 wt/wt) [%] | cell viability (MARIMO; SRSF2 genotype: SRSF2 P95H/wt) [%] | cell viability (MARIMO; SRSF2 genotype: SRSF2 wt/wt) [%] | cell viability (MOLM14; SRSF2 genotype: SRSF2 P95H/wt) [%] | cell viability (MOLM14; SRSF2 genotype: SRSF2 wt/wt) [%] | cell viability (OCI-AML2; SRSF2 genotype: P95H/wt) [%] | cell viability (OCI-AML2; SRSF2 genotype: wt/wt) [%] |
| --- | --- | --- | --- | --- | --- | --- | --- | --- |
| COCCc1ccc(OCC(O)CNC(C)C)cc1 (stereo not drawn) [Metoprolol tartrate] | 107% and 106% | 106 | 102 | 104 | 104 | 105 | 106 | 106 |
| O=c1cc(N2CCOCC2)oc2c(-c3cccc4c3sc3ccccc34)cccc12 | 89.7% and 97.5% | 88.3 | 93 | 87.3 | 60.5 | 51.9 | 52.5 | 66.4 |
| Cc1ccccc1N1CCN(CCc2nnc3n2CCCC3)CC1 [Dapiprazole Hydrochloride] | 103% and 96% | 93.2 | 97.7 | 110 | 97 | 102 | 96.4 | 97.1 |
| COc1cc2c(cc1OC)[C@H]1[C@@H](C)c3ccc(OC)c(OC)c3CN1CC2 [Corydaline] | 84.4% and 88.8% | 86.6 | 83.2 | 82 | 89.4 | 90.9 | 73.8 | 79.1 |
| C/C=C1\[C@H]2C=C(C)C[C@]1(N)c1ccc(=O)[nH]c1C2 [(-)-Huperzine A (HupA)] | 105% and 103% | 108 | 103 | 103 | 115 | 110 | 109 | 103 |
| COc1ccccc1N1CCN(CCN2C(=O)CC3(CCCC3)CC2=O)CC1 [BMY 7378 Dihydrochloride] | 98.9% and 100% | 91.1 | 95.3 | 106 | 99.9 | 95.2 | 89.4 | 105 |
| CCCCC[C@](C)(O)/C=C/[C@@H]1[C@@H](C/C=C\CCCC(=O)O)[C@@H](O)C[C@H]1O [Carboprost] | 110% and 101% | 102 | 97.5 | 91.1 | 78.8 | 99.7 | 90.3 | 90.1 |
| O=C(/C=C/c1ccc(O)c2c1[C@H](C(=O)O)[C@@H](c1ccc(O)c(O)c1)O2)O[C@H](Cc1ccc(O)c(O)c1)C(=O)O [Lithospermic acid] | 96.8% and 101% | 96 | 97.9 | 88.7 | 104 | 99.9 | 88.6 | 97.6 |
| Oc1ccc(CC2NCCc3cc(O)c(O)cc32)cc1 (stereo not drawn) [Higenamine hydrochloride] | 92.4% and 103% | 98 | 105 | 98.5 | 79.8 | 89.7 | 94.9 | 102 |
| NCCOCCOCCNC(=O)Cc1ccc(Nc2nc(NCc3ccc(F)cc3)nc(NCC3CCCCC3)n2)cc1 [AP-III-a4 (ENOblock)] | 81.5% and 90.7% | 87.5 | 94.3 | 97.1 | 16 | 14 | 75.2 | 79.6 |
| Cc1cc([N+](=O)[O-])ccc1NS(=O)(=O)c1cc(Cl)ccc1Cl | 79.9% and 88% | 86.3 | 96.4 | 92.9 | 92.3 | 90.9 | 93.1 | 97.1 |
| CCCCC(=O)O[C@H]1CC[C@H]2[C@@H]3CCc4cc(O)ccc4[C@H]3CC[C@]12C [Estradiol valerate] | 84.7% and 95.4% | 94.2 | 84.7 | 69.3 | 69.9 | 69.2 | 45 | 30.4 |
| COc1cc(C(=O)NC2CCCNC2)cc(OC)c1OC (stereo not drawn) [Troxipide] | 98.2% and 99.3% | 101 | 102 | 106 | 103 | 100 | 99.7 | 105 |
| CN1CCC(=C2c3ccccc3C=Cc3ccccc32)CC1 [Cyproheptadine hydrochloride (Periactin)] | 90.8% and 86.3% | 83 | 77.3 | 89 | 72.5 | 91.5 | 81.1 | 85 |
| COC1(c2sc3c(N4CCOCC4)nc(-c4cnc(N)nc4)nc3c2C)COC1 | 40.8% and 45.4% | 40.3 | 47.9 | 38 | 26.3 | 24.1 | 4.68 | 16.4 |
| Cc1cn([C@@H]2C[C@@H](O)[C@H](CO)O2)c(=O)[nH]c1=O [Telbivudine (Sebivo, Tyzeka)] | 96.7% and 104% | 101 | 105 | 102 | 99.2 | 108 | 113 | 102 |
| N#CCC1(n2cc(-c3ncnc4[nH]ccc34)cn2)CN(C2CCN(C(=O)c3ccnc(C(F)(F)F)c3F)CC2)C1 | 99.3% and 104% | 107 | 97.5 | 101 | 97.6 | 102 | 108 | 110 |
| Cc1ccc(S(=O)(=O)OCC(=O)Nc2ccc(C(=O)O)c(O)c2)cc1 | 95.9% and 95.6% | 97.9 | 95.7 | 102 | 99.7 | 101 | 94.2 | 101 |
| CCOC(=O)c1c2c3c(cccc3[nH]c1=O)C(=O)c1ccccc1-2 | 95.8% and 97.2% | 90.7 | 84 | 96.1 | 90.7 | 95.8 | 92.4 | 101 |
| O=P(O)(O)Oc1cccc2ccccc12 [1-Naphthyl phosphate potassium salt] | 104% and 95% | 97.8 | 87.5 | 107 | 91.7 | 104 | 83.9 | 91.1 |
| Cc1ccc(-c2nn(C(C)(C)C)c3ncnc(N)c23)cc1 | 64.5% and 82.4% | 63.5 | 99.2 | 102 | 58.6 | 85.9 | 82 | 78.6 |
